PubChem BioAssay AID1985 (Southern Research Specialized Biocontainment Screening …, 2009)
In all, about 2,300 compounds went through this assay and about 1,000 (43%) were called active. How the calls were made is not given here. So high a share suggests a set chosen from earlier hits. Some of the results follow. Measured potencies and affinities stand elsewhere.

Test: modified counter assay using GFP fluorescence, PhoP regulon inhibitor project, dose response (AID 1985)
Details: S. Typhi, 4 h; series mostly up to 150 µM

For `COc1ccc(-c2nnn(-c3ccc(Cl)cc3Cl)c2N)cc1`, which outcome is on record?
Its outcome is “inactive”.

Which outcome does the source give for `Clc1ccc2nc(N3CCCCC3)[nH]c2c1` here?
Its outcome is “inactive”.

With `Clc1ccc(/C=C/c2ncc[nH]2)c(Cl)c1` as the compound, how does the outcome read?
The outcome was “inactive”.

With `CN(C)C(CNc1ccc([N+](=O)[O-])cc1C#N)c1ccccc1` (stereo not drawn) as the compound, how does the outcome read?
Its outcome is “inactive”.

For `COc1ccc(C(=O)C2CCN(CC(=O)Nc3cc(C)cc(C)c3)CC2)cc1`, which outcome is on record?
Its outcome is “inactive”.

Which outcome does the source give for `CCN1CCN(Cc2ccc(NC(=O)c3ccc(C)c(NC(=O)C(=O)c4c[nH]c5ccccc45)c3)cc2C(F)(F)F)CC1` here?
Its outcome is “inactive”.

Which outcome does the source give for `O=C(CSC1=NCCS1)Nc1nc2c(s1)CCCC2` here?
The outcome was “inactive”.

With `Cc1ccc(CNC(=O)CCC(=O)Nc2nnc(C)s2)cc1` as the compound, how does the outcome read?
Its outcome is “inactive”.

For `COc1ccc(CC(=O)Nc2ncc([N+](=O)[O-])s2)cc1OC`, which outcome is on record?
The outcome was “inactive”.

Which outcome does the source give for `O=C(c1cc2c(s1)-c1ccccc1S(=O)(=O)C2)N1CCN(Cc2ccccc2)CC1` here?
The outcome was “inactive”.

For `COCc1ccc(C(=O)Nc2ccc(C(=O)O)cc2)o1`, which outcome is on record?
Its outcome is “inactive”.

For `COc1cccc(OC)c1C(=O)Nc1ccc(N2CCN(S(C)(=O)=O)CC2)cc1`, which outcome is on record?
The outcome was “inactive”.

With `COC(=O)C1=C(C)N(C2CCCC2)C(=O)C1(NC(C)=O)C(F)(F)F` (stereo not drawn) as the compound, how does the outcome read?
Its outcome is “inactive”.

Which outcome does the source give for `NC(=O)c1cc(C(=O)c2cccc(Cl)c2Cl)c[nH]1` here?
The outcome was “inactive”.

Which outcome does the source give for `Cc1cnc(C(=O)Nc2nnc(C)s2)cn1` here?
The outcome was “inactive”.

Which outcome does the source give for `O=C1C=C(Nc2ccccc2O)c2ccccc2C1=O` here?
The outcome was “inactive”.

With `CCCCCCOc1ccc(N2C(=O)CC(SC(=NCC)NCC)C2=O)cc1` (stereo not drawn) as the compound, how does the outcome read?
Its outcome is “inactive”.

With `CCCCOc1ccc(CN2CCC(O)CC2)cc1` as the compound, how does the outcome read?
The outcome was “inactive”.

For `O=C1NC(=S)S/C1=C1\Sc2ccccc2N1CCCS(=O)(=O)O`, which outcome is on record?
Its outcome is “inactive”.

With `CN(C)CCCN1c2ccccc2Sc2ccc(C(F)(F)F)cc21` as the compound, how does the outcome read?
Its outcome is “inactive”.

With `Cc1ccc(C)c(NC(=O)c2ccccc2O)c1` as the compound, how does the outcome read?
Its outcome is “inactive”.

With `Cn1ncc(N=Cc2ccccc2O)c1C(=O)N1CCOCC1` as the compound, how does the outcome read?
The outcome was “inactive”.

With `O=C(Cc1ccc(F)cc1)NC1CCCC1` as the compound, how does the outcome read?
Its outcome is “inactive”.

With `Cc1ccc(C)c(OCc2ccc(C(=O)NN)o2)c1` as the compound, how does the outcome read?
The outcome was “inactive”.

Which outcome does the source give for `O=C(NC1CCCCC1)c1ccc(S(=O)(=O)NCc2cccnc2)cc1` here?
The outcome was “inactive”.

With `Cc1nc(-c2ccc(C(=O)N3CCOCC3)cc2)cs1` as the compound, how does the outcome read?
The outcome was “inactive”.

Which outcome does the source give for `C[C@]1(OC(=O)/C=C/c2ccccc2)C[C@@H](O)[C@]2(O)C=CO[C@@H](O[C@@H]3O[C@H](CO)[C@@H](O)[C@H](O)[C@H]3O)[C@@H]21` here?
Its outcome is “inactive”.

Which outcome does the source give for `C1=Nc2ccccc2CN1c1ccccc1` here?
The outcome was “inactive”.

Which outcome does the source give for `COc1ccc(C(C(=O)Nc2ccc(C(C)C)cc2)N(Cc2ccco2)C(=O)CC2NC(=O)NC2=O)cc1` (stereo not drawn) here?
The outcome was “inactive”.

Which outcome does the source give for `Cc1ncc([N+](=O)[O-])n1CC(=O)NC1CCCC1` here?
Its outcome is “inactive”.

Which outcome does the source give for `CC(=O)NS(=O)(=O)c1ccc(Nc2ccc([N+](=O)[O-])c3nonc23)cc1` here?
Its outcome is “inactive”.

Which outcome does the source give for `O=C1CC(=O)CC(c2ccco2)C1` here?
The outcome was “inactive”.

Which outcome does the source give for `CC1=C([N+](=O)[O-])C(c2ccccc2)C2=C(N1)c1ccccc1C2=O` (stereo not drawn) here?
Its outcome is “inactive”.

Which outcome does the source give for `COc1ccccc1C(=O)Nc1nnc(-c2ccc(F)cc2)o1` here?
Its outcome is “inactive”.

For `N#CC1=C2N=C(N)c3ccccc3N2C2=C(C(=O)CCC2)C1c1cccc(Cl)c1` (stereo not drawn), which outcome is on record?
Its outcome is “inactive”.

Which outcome does the source give for `O=C1c2ccccc2NC(c2cccc([N+](=O)[O-])c2)N1CCc1ccccc1` (stereo not drawn) here?
The outcome was “inactive”.

With `CCS(=O)(=O)N1CCN(C(=O)c2ccco2)CC1` as the compound, how does the outcome read?
Its outcome is “inactive”.

Which outcome does the source give for `COc1cc(S(=O)(=O)N2CCN(C(=O)c3ccco3)CC2)c(OC)cc1C` here?
The outcome was “inactive”.

With `COc1ccccc1NC(=O)Cn1nc(-c2ccncc2)nc1SCC(=O)NC1CCCC1` as the compound, how does the outcome read?
Its outcome is “inactive”.

For `O=C(CCNS(=O)(=O)c1cccc2nonc12)N1CCN(c2cccc(Cl)c2)CC1`, which outcome is on record?
The outcome was “inactive”.

Which outcome does the source give for `C=CCN(c1ccccc1)S(=O)(=O)c1cccc2cccnc12` here?
The outcome was “inactive”.

With `CC1CC(C)CN(S(=O)(=O)c2cccc3cccnc23)C1` (stereo not drawn) as the compound, how does the outcome read?
Its outcome is “inactive”.

Which outcome does the source give for `CCN(CC)C(=O)C(=O)c1cn(CC(=O)N2CCc3ccccc3C2)c2ccccc12` here?
The outcome was “inactive”.

Which outcome does the source give for `CC(=O)Oc1ccc(C(=O)Nc2ccc3c(c2)C(=O)N(CCC(=O)O)C3=O)cc1` here?
Its outcome is “inactive”.

Which outcome does the source give for `Brc1ccc2c(c1)CN1CCCC1=N2` here?
Its outcome is “inactive”.

With `Cc1n[nH]c(=O)nc1NCCc1ccccc1` as the compound, how does the outcome read?
The outcome was “inactive”.

Which outcome does the source give for `c1ccc(CNc2nc(-c3ccccn3)nc3ccccc23)cc1` here?
Its outcome is “inactive”.

Which outcome does the source give for `CCOC(=O)COc1cccc2c(=O)n(CC(=O)N3CCCCC3)ccc12` here?
Its outcome is “inactive”.

Which outcome does the source give for `CC(=O)CC1OC(=O)C(Br)=C1NCc1ccccc1` (stereo not drawn) here?
The outcome was “inactive”.

With `COC(=O)CNc1n[nH]c(=S)[nH]c1=O` as the compound, how does the outcome read?
The outcome was “inactive”.

With `COc1ccc(C(=O)C[n+]2cc(Br)cc3ccccc32)cc1[N+](=O)[O-]` as the compound, how does the outcome read?
The outcome was “inactive”.

With `O=C(C[n+]1cc(Br)cc2ccccc21)c1ccc(F)cc1` as the compound, how does the outcome read?
Its outcome is “inactive”.

Which outcome does the source give for `CCOCCCNC(=O)CN1CCN(Cc2ccccc2C)C1=O` here?
Its outcome is “inactive”.

For `COC(=O)c1cc2ccsc2n1CC(=O)N(C)c1ccccc1`, which outcome is on record?
Its outcome is “inactive”.

With `COC(=O)c1c(-c2cccc(C)c2)csc1N` as the compound, how does the outcome read?
The outcome was “inactive”.

Which outcome does the source give for `CC(C)(C)CC(=O)Nc1nnc(SCC(=O)N2CCCCC2)s1` here?
The outcome was “inactive”.

For `Cc1nc(C)c(-c2ccc(SCc3ccccc3C)nn2)s1`, which outcome is on record?
The outcome was “inactive”.

Which outcome does the source give for `COc1ccc(-c2nnc(SC(C)C(=O)Nc3nccs3)n2Cc2ccccc2)cc1OC` (stereo not drawn) here?
Its outcome is “inactive”.

Which outcome does the source give for `CC1=C(C#N)CCC(=O)N1Cc1c(C)cc(C)cc1C` here?
Its outcome is “inactive”.

Which outcome does the source give for `COc1ccc(Cl)cc1NC(=O)c1cc(-c2ccccc2)on1` here?
The outcome was “inactive”.

For `CC(Oc1ccc(Br)cc1)c1nc2c3ccccc3nc(=S)n2[nH]1` (stereo not drawn), which outcome is on record?
Its outcome is “inactive”.

With `COc1ccc(NC(=O)Cn2cnc3c(cnn3C(C)(C)C)c2=O)cc1OC` as the compound, how does the outcome read?
Its outcome is “inactive”.

For `COc1ccc(-n2nnc3c(SCC(=O)N4CCCc5ccccc54)ncnc32)cc1`, which outcome is on record?
The outcome was “inactive”.

Which outcome does the source give for `Cc1ccn2cc(C(=O)Nc3nnc(C)s3)nc2c1` here?
Its outcome is “inactive”.

Which outcome does the source give for `Cc1cc(C(=O)OCC(=O)Nc2cccc(S(=O)(=O)N3CCOCC3)c2)c(C)o1` here?
The outcome was “inactive”.

For `C#CCOCCOCCOCCNc1nc(N2CCN(C(=O)[C@H](CCCCN)n3cc([C@@H](N)CO)nn3)CC2)nc(N2CCN(C(=O)[C@H](Cc3cc4ccccc4[nH]3)n3cc([C@@H](N)Cc4ccc(O)cc4)nn3)CC2)n1`, which outcome is on record?
The outcome was “inactive”.

Which outcome does the source give for `C#CCOCCOCCOCCNc1nc(N2CCN(C(=O)C(Cc3cc4ccccc4[nH]3)n3cc(C(N)C(C)CC)nn3)CC2)nc(N2CCN(C(=O)C(Cc3cc4ccccc4[nH]3)n3cc(C(N)C(C)CC)nn3)CC2)n1` (stereo not drawn) here?
The outcome was “inactive”.

With `Nc1ccc(C(O)(C(F)(F)F)C(F)(F)F)cc1` as the compound, how does the outcome read?
The outcome was “inactive”.
